In the library only some 2.4% were active in any assay of this set; here they are far more common.
D2 ag-1: agonists of human D2 dopamine receptor. P14416. 0.53% of 340,000 active. HEK293 T-REx D2 cells, calcium flux agonist mode. AID 485358. activation, % at 2 µM;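 active = activation over 3 SD above normal in the single-dose calcium agonist read, cut at about 30% in these data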
Target sequence (P14416 whole entry, looked up): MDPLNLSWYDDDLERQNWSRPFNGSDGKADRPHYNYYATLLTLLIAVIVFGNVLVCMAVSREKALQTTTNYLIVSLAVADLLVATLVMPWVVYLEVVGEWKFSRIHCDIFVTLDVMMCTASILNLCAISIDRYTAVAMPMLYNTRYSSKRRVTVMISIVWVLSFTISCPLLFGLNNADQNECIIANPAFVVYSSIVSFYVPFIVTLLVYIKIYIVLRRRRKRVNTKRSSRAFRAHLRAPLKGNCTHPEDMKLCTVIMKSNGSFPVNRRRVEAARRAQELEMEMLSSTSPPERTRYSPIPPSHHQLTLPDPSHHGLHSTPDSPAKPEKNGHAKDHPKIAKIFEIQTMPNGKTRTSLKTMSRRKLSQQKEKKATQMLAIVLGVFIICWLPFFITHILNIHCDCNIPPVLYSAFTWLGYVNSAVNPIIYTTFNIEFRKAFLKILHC
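Calcium-flux readout, 1 cycle/sec over 180 s following compound pin transfer, in inducible HEK293 Trex D2 cells (force-coupled); dopamine controls included. Positive calcium responses during this window marked compounds as potential agonists.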
D2 antag: antagonizes the human D2 dopamine receptor. P14416. HEK293 TREx D2 cells, calcium flux, dopamine EC80. inhibition, % at 10 µM. 2% of 340,000 active. AID 485344; in the data active = inhibition above about 30%; inactive = below that, where a call was filed
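Read-out: kinetic calcium fluorescence (1 cycle/s) in inducible HEK293 T-REx D2 cells after an EC80 dopamine addition that followed 180 s compound preincubation. Loss of the dopamine response indicates antagonism.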
D2 PAM-1: D2 dopamine receptor (human) potentiation | HEK293 T-REx D2, calcium flux, EC20 dopamine potentiation | potentiation, % at 10 µM | P14416 | AID 485347 | 0.34% of 340,000 active;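 active = potentiation over 3 SD above the plate norm, cut at about 30% in these data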
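Potentiation of an EC20 dopamine calcium response measured kinetically over 180 s, after a preceding 180 s compound-only read flagging agonists. Cells: inducible Hek293 Trex D2 line, 4000/well, cultured overnight at 30 C before dye loading.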
D2 PAM-2: human D2 receptor positive allosteric modulation. potentiation, % (test concentration not listed). 0.23% of 360,000 active. P14416. DiscoveRx D2 beta-arrestin cells, luminescence, 90 min; 100% = 57 uM dopamine signal. AID 624464; in the data active = potentiation above about 50%; inconclusive = mostly about 30% to 49%
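PathHunter D2 cells, attached overnight at 37 deg C, received compound in DMSO plus dopamine at EC20 (50 nM final) for 90 min at 37 deg C. Beta-arrestin recruitment was read as luminescence after 1 h with detection reagent at ambient temperature.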
D2 ag-2: activates the human D2 dopamine receptor | DiscoveRx PathHunter D2 beta-arrestin, luminescence, 90 min; 100% = 57 uM dopamine signal | activation, % (concentration not given with the values) | 0.084% of 360,000 active; in the data active = activation above about 40%; inconclusive = between about 15% and that limit
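DiscoveRx PathHunter D2 beta-arrestin cells (2,100/well) attached overnight, then compound-stimulated 90 min at 37 C in HBSS/10 mM HEPES/0.1% Tween-20 buffer; beta-galactosidase complementation read by luminescence after 1 h at ambient temperature. Dopamine 57 uM final (EC100) as control.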
Hits are given with their value.

What do the screens show for `CCC(=O)N1c2nc(C(C)C)nn2C2(CCCCC2)[C@@H]2CCCC[C@@H]21`?
D2 ag-1: inactive; D2 PAM-1: inactive

What do the screens show for `CCC(C)NS(=O)(=O)c1ccc(OCC(=O)Nc2ccc3c(c2)OCCO3)cc1` (stereo not given)?
D2 ag-1: inactive; D2 antag: inactive; D2 PAM-1: 48; D2 PAM-2: inactive; D2 ag-2: inactive

What do the screens show for `O=C(NCCc1ccccc1)c1ccc2c(c1)N(Cc1ccccc1)C(=O)c1ccccc1S2=O` (stereo not given)?
D2 PAM-1: inactive

What do the screens show for `CCc1ccc(OCC(=O)N(Cc2ccco2)Cc2ccco2)cc1`?
D2 ag-1: inactive; D2 PAM-1: inactive

What do the screens show for `CCn1c(SCC(=O)Nc2cc(C)on2)nc2sc(C)c(C)c2c1=O`?
D2 ag-1: inactive; D2 antag: 35.5; D2 PAM-1: inactive

How did O=[N+]([O-])c1nn(-c2ccc3c(c2)OCCO3)n(O)c1=NCc1ccc(F)cc1 do in these assays?
D2 ag-1: inactive; D2 antag: inactive; D2 PAM-1: inactive; D2 PAM-2: 142.5; D2 ag-2: inconclusive

How did COc1ccc(-c2cn3nc(N4CCC(C(=O)Nc5cc(Cl)ccc5C)CC4)sc3n2)cc1 do in these assays?
D2 ag-1: inactive

What do the screens show for `Cc1ccc(C)c(OCCCNCc2ccccc2)c1`?
D2 ag-1: inactive; D2 antag: inactive; D2 PAM-1: inactive; D2 PAM-2: inactive; D2 ag-2: inactive

What do the screens show for `CC(=O)c1ccc(OCCCC(=O)Nc2cc(S(=O)(=O)N(C)C)ccc2C)cc1`?
D2 ag-1: inactive; D2 antag: inactive; D2 PAM-1: inactive; D2 PAM-2: inactive; D2 ag-2: inactive

What do the screens show for `CCCc1nn2c(=O)cc(COC(=O)c3ccc(NC(=O)c4cccs4)cc3)nc2s1`?
D2 ag-1: inactive; D2 PAM-1: inactive

Results for CC(=O)c1ccc(N2C(=O)Nc3ccccc3S2(=O)=O)cc1 ?
D2 ag-1: inactive; D2 PAM-1: inactive

What do the screens show for `Cc1cccc(C)c1NC(=O)CN1C(=O)S/C(=C\c2cccn2C)C1=O`?
D2 ag-1: inactive; D2 antag: 30.1; D2 PAM-1: inactive; D2 PAM-2: inactive; D2 ag-2: inactive

What do the screens show for `Cc1c(C(=O)Nc2ccc3c(c2)OCCO3)sc2nc(-c3ccccc3)cn12`?
D2 ag-1: inactive; D2 antag: 73; D2 PAM-1: inactive; D2 PAM-2: inactive; D2 ag-2: inactive

How did COc1ccc(NC(=O)c2nc3nc(C)cc(C(F)F)n3n2)cc1OC do in these assays?
D2 ag-1: inactive; D2 antag: inactive; D2 PAM-1: inactive; D2 PAM-2: inactive; D2 ag-2: inactive

Results for Cc1csc2c(NC3CCN(Cc4ccccc4)CC3)ncnc12 ?
D2 ag-1: inactive; D2 antag: 89.2; D2 PAM-1: inactive; D2 PAM-2: inactive; D2 ag-2: inactive

How did CN(C)/C=N/c1ncc(C(=O)c2ccc(Cl)cc2)s1 do in these assays?
D2 ag-1: inactive; D2 antag: 57; D2 PAM-1: inactive; D2 PAM-2: inactive; D2 ag-2: inactive

How did O=C(Nc1ccc(F)c(Cl)c1)N1CCC(CN2CCc3ccccc3C2)CC1 do in these assays?
D2 ag-1: inactive; D2 PAM-1: inactive

Results for CCN(CC)S(=O)(=O)c1ccc(-n2cnc3cc(C)c(C)cc32)nc1 ?
D2 ag-1: inactive; D2 antag: inactive; D2 PAM-1: 38; D2 PAM-2: inactive; D2 ag-2: inactive

How did CC1CCN(Cc2c(C#N)c3ccccc3n2C)CC1 do in these assays?
D2 ag-1: inactive; D2 antag: 74; D2 PAM-1: inactive; D2 PAM-2: inactive; D2 ag-2: inactive

How did CCOc1ccc(NC(=O)C(C)n2c(=O)cc(C)c3c(C)nn(-c4ccccc4)c32)cc1 (stereo not given) do in these assays?
D2 ag-1: inactive; D2 PAM-1: inactive

What do the screens show for `COc1ccc(-n2c(O)c(/C=N/NS(=O)(=O)c3cc(C)ccc3C)c3ccccc3c2=O)cc1OC`?
D2 ag-1: 41; D2 antag: inactive; D2 PAM-1: inactive; D2 PAM-2: inactive; D2 ag-2: inactive

Results for CCN(CC)S(=O)(=O)c1ccc(N2CCc3ccccc3C2)nc1 ?
D2 ag-1: inactive; D2 antag: inactive; D2 PAM-1: 34; D2 PAM-2: inactive; D2 ag-2: inactive

How did CCOc1ccc(C(=O)Nc2nnc(S(=O)(=O)N(CC)c3ccccc3C)s2)cc1 do in these assays?
D2 ag-1: inactive; D2 PAM-1: inactive

Results for Cc1ccc(S(=O)(=O)N2CCN(C(=O)COC(=O)CNC(=O)c3ccccc3)CC2)c(C)c1 ?
D2 ag-1: inactive; D2 antag: 33; D2 PAM-1: inactive; D2 PAM-2: inactive; D2 ag-2: inactive

How did CCCCCn1c(Sc2ccccc2)nc2c1c(=O)[nH]c(=O)n2C do in these assays?
D2 ag-1: inactive; D2 antag: 31.4; D2 PAM-1: inactive; D2 PAM-2: inactive; D2 ag-2: inactive

How did COc1cc2nc(/C=C/c3ccc(N(C)C)cc3)sc2cc1SC do in these assays?
D2 ag-1: 66.6; D2 antag: inactive; D2 PAM-1: inactive; D2 PAM-2: inactive; D2 ag-2: inactive

What do the screens show for `CN(C)c1nc(SCC(=O)Nc2ccc(Cl)c(Cl)c2)nc(N2CCOCC2)n1`?
D2 ag-1: inactive; D2 antag: inactive; D2 PAM-2: inactive; D2 ag-2: inactive

How did O=C1Cc2cc(CCN3CCN(c4nsc5ccccc45)CC3)c(Cl)cc2N1 do in these assays?
D2 ag-1: inactive; D2 antag: 84; D2 PAM-1: inactive

How did O=C1/C(=C/c2ccc(Cl)cc2)SC(=S)N1CCC(=O)N1CCCCC1CCO (stereo not given) do in these assays?
D2 ag-1: inactive; D2 antag: 31; D2 PAM-1: inactive; D2 PAM-2: inactive; D2 ag-2: inactive

What do the screens show for `CCCCN(C)CCNC(=O)c1nn(-c2ccc(OC)c(Cl)c2)c(=O)c2c1c1ccccc1n2C`?
D2 ag-1: inactive; D2 PAM-1: inactive

How did CCOC(=O)c1c(NC(=O)Cn2c(=O)oc3ccccc32)oc(C)c1C(C)=O do in these assays?
D2 ag-1: inactive; D2 antag: 30.5; D2 PAM-1: inactive; D2 PAM-2: inactive; D2 ag-2: inactive

What do the screens show for `CSc1cccc(NC(=O)C2CCCN(C(=O)c3cnn(-c4ccc(F)cc4)c3-n3cccc3)C2)c1` (stereo not given)?
D2 ag-1: inactive; D2 PAM-1: inactive

Results for Cc1ccc(-c2noc(CCC(=O)NCCCN3CCN(c4ccc(F)cc4)CC3)n2)cc1 ?
D2 ag-1: inactive; D2 antag: 61; D2 PAM-1: inactive; D2 PAM-2: inactive; D2 ag-2: inactive

Results for Cc1c(Cl)cccc1NC(=O)Nc1ccc2snnc2c1 ?
D2 PAM-1: inactive

What do the screens show for `CCCCCC(C)NC(=O)c1ccoc1C` (stereo not given)?
D2 ag-1: inactive; D2 antag: 40; D2 PAM-1: inactive; D2 PAM-2: inactive; D2 ag-2: inactive

Results for CCOC(=O)CN1CC23C=CC(O2)C(C(=O)NC2CCCCC2)C3C1=O (stereo not given) ?
D2 ag-1: inactive; D2 antag: inactive; D2 PAM-1: inactive; D2 PAM-2: inactive; D2 ag-2: inactive

Source: PubChem BioAssay (National Center for Advancing Translational Sciences (NCATS))
